Assay outcomes (PubChem BioAssay)
Rows were chosen to be rich in hits. Some 4.2% of all compounds tested hit in one or more screens of this group.
TRPV1 agonist – activates the human vanilloid receptor TRPV1; TRPV1-expressing cells, Fluo-8 calcium influx, agonist mode; activation, % at 8.33 µM; actives 0.19% (n = 320,000); in the data active = activation above about 80%; inconclusive = between about 30% and that limit; also: 0% is about no effect
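Fluo-8 calcium influx in TRPV1-expressing cells, kinetic read (ex 480/em 520 nm). Compound added and read 3 min for agonist activity, followed by capsaicin at EC20 final and 2 min further read for enhancement.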
D1 agonist – human D1 receptor agonism. P21728. HEK293 T-REx D1 cells, calcium flux, agonist mode. activation, % at 2 µM. actives 1% (n = 360,000). AID 504660; in the data active = activation above about 30%; also: 0% is about no effect
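Inducible HEK293 T-REx D1 cells, force-coupled to calcium signalling, were plated at 4000 cells/well with tetracycline and held overnight at 30 C. After no-wash calcium dye loading, compound-evoked calcium rise over 180 s flagged agonists.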
D1 PAM – human D1 dopamine receptor positive modulation; HEK293 TREx D1 cells, calcium flux, dopamine EC20 potentiation; potentiation, % at 10 µM; actives 0.036% (n = 360,000); AID 504651; in the data active = potentiation above about 30%; also: 0% is about no effect
TRPV1 potentiator – potentiators of human vanilloid receptor 1 (TRPV1); potentiation, % at 8.33 µM; actives 0.02% (n = 320,000); TRPV1-expressing cells, Fluo-8 calcium influx, capsaicin EC20 potentiation; AID 540277; in the data active = potentiation above about 80%; inconclusive = between about 30% and that limit; also: 0% is about no effect
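Fluo-8 calcium influx in TRPV1-expressing cells, kinetic read (ex 480/em 520 nm). Compound added and read 3 min for agonist activity, followed by capsaicin at EC20 final and 2 min further read for enhancement.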
D1 antag – blocks dopamine activation of the human D1 receptor; P21728; AID 504652; activity change, negative = inhibition, % at 10 µM; actives 3.2% (n = 360,000); HEK293 TREx D1 cells, calcium flux, dopamine EC80; stronger effect = lower value; in the data active = activity change below about -30%; also: % is scaled to controls: 0 for no effect and ±100 for the full control effect
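Cells carrying a force-coupled, tetracycline-inducible human D1 receptor report calcium flux. Each well gets a 10 s baseline, compound with 180 s monitoring, then an EC80 dopamine stimulus with a second 180 s kinetic read.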
* hit, by the source's call; ? = inconclusive; . = not tested or not shown.

SMILES | TRPV1 agonist | D1 agonist | D1 PAM | TRPV1 potentiator | D1 antag
COc1ccc(C(=O)n2nc(-c3ccco3)nc2NCc2cccs2)cc1 | . | 7.0 | -2.4 | . | -1.3
CCOC(=O)[C@H]1[C@H]2COc3ccc(Br)cc3[C@@H]2N2C(=O)c3cc(Br)ccc3NC(=O)[C@@]12C | 82.7* | 7.4 | 6.2 | 24.7 | -11.6
COc1ccc(-n2ncc3c2ncn2nc(COc4ccc(Cl)cc4)nc32)cc1 | . | 2.6 | -2.2 | . | 5.4
COc1ccc(NC(=O)c2cccc(N3CCCS3(=O)=O)c2)cc1 | . | 1.0 | 0.1 | . | -4.8
CC1CCC(NC(=O)c2ccc3c(c2)N(Cc2ccccc2F)C(=O)c2ccccc2S3=O)CC1 (stereo not given) | . | 17.4 | -1.8 | . | -7.9
CCc1ccc(S(=O)(=O)c2c(C(=O)c3ccc(C)c(C)c3)cnc3ccccc23)cc1 | . | 1.7 | -5.4 | . | 24.0
Cc1cc(C)cc(-n2c(C)cc(/C=N/NC(=O)c3ccncc3)c2C)c1 | ? | 6.0 | 2.0 | -25.2 | 0.0
COc1ccc(CNC(=O)CN(C2CCCCC2)S(C)(=O)=O)cc1 | -1.8 | 1.8 | -8.8 | -2.8 | -32.4*
Cc1nnsc1SC(C)C(=O)O (stereo not given) | 1.4 | 4.9 | -5.7 | -5.0 | -49.7*
CCOC(=O)C(NC(=O)CC(C)C)(Nc1sc(C)c(CC)c1C#N)C(F)(F)F (stereo not given) | 22.6 | 2.3 | -10.7 | -10.6 | -82.7*
COc1cc(/C=C2\C(C)=C(C#N)c3nc(N)c(C#N)c(C)c32)ccc1OCC(=O)O | -1.7 | 4.1 | -4.4 | 1.5 | -57.2*
CC(=O)c1cn(CCOc2ccc(F)cc2)c2ccccc12 | -0.9 | 10.6 | -26.9 | 6.5 | -21.3
O=C(Nc1ccc(F)cc1)c1cccc(N2C(=O)C3C4CCC(C4)C3C2=O)c1 (stereo not given) | 18.6 | 2.1 | -1.1 | -42.5 | -18.5
CC(C)CCN(Cc1ccco1)C(=O)c1cc2c(s1)-c1ccccc1OC2 | . | 14.4 | -2.0 | . | 4.3
CCc1ccccc1-n1cnc2cc(C(=O)NC3CCCCCC3)ccc21 | . | -1.7 | -4.0 | . | 11.2
O=C1/C(=C/c2ccc(O)c(O)c2)SC(=S)N1Nc1ccccc1 | 14.0 | 48.0* | -4.3 | -2.4 | 9.2
Cc1ccc(Cl)cc1NC(=O)C(C)n1nnc2sc3c(c2c1=O)CCCC3 (stereo not given) | . | 2.2 | 0.2 | . | -4.4
C=CCN1C(=Nc2cccnc2)SCC1(O)c1ccc(C)cc1 (stereo not given) | 17.2 | 18.9 | -14.3 | -17.8 | -55.8*
Cc1ccc(C)c(NC(=S)NCc2ccccc2)c1 | ? | 1.8 | -7.6 | -8.2 | -36.3*
Cc1ccc(-n2c3c(cc(C(=O)Nc4cccc(Cl)c4)c2=O)C(=O)CC(C)(C)C3)cc1 | . | 2.9 | 1.4 | . | 20.9
O=C(CNC(=O)c1ccco1)N/N=C/c1cc(Br)ccc1O | -1.0 | 4.9 | 11.0 | 6.0 | 11.6
COc1cccc(C2CC(c3cccc(Br)c3)n3ncnc3N2)c1 (stereo not given) | 1.9 | 0.9 | -4.0 | -8.6 | -56.5*
O=C(Nc1ccc(Cl)cn1)C1C(c2ccccc2)C1(Cl)Cl (stereo not given) | ? | 6.1 | -3.5 | -7.4 | 5.4
COc1ccc(S(=O)(=O)NCc2cn3c(C)csc3n2)cc1F | -1.3 | 2.5 | -2.0 | 9.0 | -49.2*
Cc1nnsc1NC(=O)OCc1ccc(Cl)cc1Cl | 11.8 | 13.2 | -7.2 | -3.3 | -32.6*
SMILES | TRPV1 agonist | D1 agonist | D1 PAM | TRPV1 potentiator | D1 antag
Cc1nc(/C(N)=N/OC(=O)c2ccc(Cl)cc2)c(C(F)(F)F)o1 | -3.0 | -0.6 | -0.8 | -12.2 | -34.9*
COc1ccc(NC(=O)Cn2cc(S(=O)(=O)c3ccccc3)c(=O)c3cc(C)ccc32)cc1Cl | . | 6.7 | -2.5 | . | -6.9
CC(=O)N1c2ccc(S(=O)(=O)N3CCC(C(=O)Nc4cccc(Cl)c4C)CC3)cc2CC1C (stereo not given) | . | 2.0 | 1.6 | . | -3.8
CCOC(=O)C1CCN(S(=O)(=O)c2ccc3[nH]c(=O)oc3c2)CC1 | 1.6 | 5.3 | 0.3 | ? | -6.1
c1ccc(CNc2c3c(nc4ncnn24)CCC3)cc1 | -8.9 | 5.9 | -3.5 | ? | -52.6*
Cc1ccc(C(=O)NCCn2c(C)cc3ccccc32)cc1C | . | 0.9 | -5.6 | . | -13.3
COc1ccc(C(=O)N(c2ccc(C)cc2)S(=O)(=O)c2ccc(C)cc2)cc1 | . | 3.5 | -3.0 | . | 9.9
CNC[C@H](O)c1ccc(O)c(O)c1 | 2.2 | 3.2 | 1.1 | 4.5 | 8.7
Cc1onc(-c2ccccc2)c1C(=O)NC(=S)NNC(=O)c1ccccc1O | 20.7 | 143.1* | -0.9 | -25.5 | 3.0
O=C(Nc1cccc(C(F)(F)F)c1)n1cc(-c2ccccn2)c(N2CCOCC2)n1 | -3.2 | 23.9 | -7.0 | -2.7 | -46.8*
COc1cc(/C=N/N2C(=O)CSC2=S)cc(Br)c1O | 3.9 | 43.5* | 2.6 | 2.0 | -1.8
COc1ccccc1NC(=S)NNC(=O)c1ccccc1Br | -2.9 | 0.7 | -8.9 | 21.3 | -79.8*
CCOc1ccc(CCNC(=O)c2cc3c(s2)-c2ccccc2OC3)cc1OCC | . | -1.1 | -4.7 | . | 10.7
